Data as given in PubChem BioAssay AID493036 (Sanford-Burnham Center for Chemical Genomics, 2011).
Among all 330,000 compounds or so, about 560 (0.17%) were called active.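 The calls were made as follows: active = activation at or above 40% of the spot to cytoplasm intensity ratio, with at least 20 cells analyzed; inconclusive = wells under 20 cells, flagged as cytotoxic or low count; inactive = the rest.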 For the sample, actives were picked, then their nearest neighbours and some compounds at random.

What was measured:
[1] = NTR1-driven beta-arrestin-GFP spot formation – imaging, U2OS cells, high content, primary screen (AID 493036); settings: agonist mode, measured here: cell count, cytotoxicity flag, at 20 µM;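 as to activation: 0% = DMSO without peptide and 100% = 100 nM NTR1 peptide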
[2] = target: Neurotensin receptor type 1 (Homo sapiens) (UniProt P30989); experiment: as above; settings: agonist mode, at 20 µM, stronger effect = higher value
Neurotensin receptor type 1 (Homo sapiens), sequence (P30989 whole entry, looked up): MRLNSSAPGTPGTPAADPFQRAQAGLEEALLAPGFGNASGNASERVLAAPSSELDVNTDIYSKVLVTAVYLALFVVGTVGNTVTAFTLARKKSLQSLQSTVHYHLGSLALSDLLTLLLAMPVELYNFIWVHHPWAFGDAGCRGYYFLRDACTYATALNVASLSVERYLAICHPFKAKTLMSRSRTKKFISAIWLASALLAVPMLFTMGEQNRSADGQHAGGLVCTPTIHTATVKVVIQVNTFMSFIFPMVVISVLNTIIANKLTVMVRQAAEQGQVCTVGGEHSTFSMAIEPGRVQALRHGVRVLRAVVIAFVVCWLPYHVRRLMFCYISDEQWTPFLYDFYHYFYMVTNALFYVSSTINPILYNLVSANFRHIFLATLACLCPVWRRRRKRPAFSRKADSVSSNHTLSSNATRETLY

SMILES: Cn1c(-c2ccc(C(=O)c3ccccc3)s2)nc2ccccc21
- cell count [1]: 111 cells
- activation [2]: -1.6% (inactive)

SMILES: Clc1cccc(Cl)c1Cn1nnc(-c2cccs2)n1
- cell count [1]: 79 cells
- activation [2]: 4.8% (inactive)

SMILES: CCC1(CC)C(=O)C2=C3C1[C@H](C(=O)OC)C=C(C(=O)OC)C[C@H]3[C@H]1C(=O)N(Cc3ccccc3)C(=O)[C@H]1[C@H]2C (stereo not given in full)
- cell count [1]: 56 cells
- activation [2]: 4.6% (inactive)

SMILES: O=C(NC(=S)NC1CCS(=O)(=O)C1)c1cccc([N+](=O)[O-])c1 (stereo not given)
- cell count [1]: 51 cells
- activation [2]: -0.4% (inactive)

SMILES: COc1cc(/C=C2/C(=O)ON=C2C)ccc1OCc1ccccc1F
- cell count [1]: 36 cells
- activation [2]: 73.4% (active)

SMILES: O=C(O)c1cccc(NC(=O)c2cc(-c3cccc(Cl)c3)nc3ccccc23)c1
- cell count [1]: 44 cells
- activation [2]: 1.2% (inactive)

SMILES: O=C(CCc1ccc(S(=O)(=O)N2CCOCC2)cc1)Nc1ccc2ccccc2c1
- cell count [1]: 90 cells
- activation [2]: 1.8% (inactive)

SMILES: CCCNC(=O)COc1coc(CN2CCN(Cc3ccccc3)CC2)cc1=O
- cell count [1]: 51 cells
- activation [2]: 0.5% (inactive)

SMILES: COCC(C)n1c(C)cc(C(=O)CSc2cc(C)c3ccccc3n2)c1C (stereo not given)
- cell count [1]: 54 cells
- activation [2]: 5% (inactive)

SMILES: COc1cc(OC)cc(C(=O)NNC(=O)CCOc2ccccc2OC)c1
- cell count [1]: 73 cells
- activation [2]: -0.7% (inactive)

SMILES: O=C(N/N=C/c1ccc(Cl)cc1)c1nc2ccc([N+](=O)[O-])cc2c(=O)[nH]1
- cell count [1]: 101 cells
- activation [2]: -0.7% (inactive)

SMILES: Cc1ccc(C(=O)N/N=C\c2cc(Br)c(Br)o2)cn1
- cell count [1]: 42 cells
- activation [2]: 3.4% (inactive)

SMILES: O=C(Nc1ccc2c(c1)CCC2)c1ccc(Br)s1
- cell count [1]: 65 cells
- activation [2]: 4.4% (inactive)

SMILES: Cc1c(NC(=O)CCC2CCCCC2)cc(C(=O)N2CCOCC2)cc1[N+](=O)[O-]
- cell count [1]: 61 cells
- activation [2]: 1.4% (inactive)

SMILES: O=C(N/N=C/c1ccccn1)c1cccc(NC(=O)c2ccc(Cl)cc2)c1
- cell count [1]: 56 cells
- activation [2]: 2.8% (inactive)

SMILES: Nc1nc(NCC2CCCO2)nc(Nc2ccccc2F)c1[N+](=O)[O-] (stereo not given)
- cell count [1]: 40 cells
- activation [2]: 0.5% (inactive)

SMILES: COc1ccc(C)cc1S(=O)(=O)Nc1cc2c3c(c1)CCC(=O)N3CCC2
- cell count [1]: 52 cells
- activation [2]: -1.6% (inactive)

SMILES: O=C(N[C@@H](Cc1ccccc1)C(=O)OCc1ccccc1)c1nc[nH]c1C(=O)NC1CCNCC1
- cell count [1]: 66 cells
- activation [2]: 4% (inactive)

SMILES: COCC(C)OC(=O)c1c(N)n(CCCN2CCOCC2)c2nc3ccccc3nc12 (stereo not given)
- cell count [1]: 68 cells
- activation [2]: -1% (inactive)

SMILES: Cc1cc(Cl)ccc1OCc1nc(-c2ccncc2)no1
- cell count [1]: 20 cells
- activation [2]: 1.2% (inactive)

SMILES: COC(=O)C1=C(NC(=O)C(C)(C)C)CCS1
- cell count [1]: 55 cells
- activation [2]: -0.2% (inactive)

SMILES: Cc1cccc(NC(=O)C2CCCN(C(=O)NCc3ccccc3)C2)c1C (stereo not given)
- cell count [1]: 37 cells
- activation [2]: 0.3% (inactive)

SMILES: O=c1oc2ccccc2cc1-c1csc(Nc2ccc(O)cc2)n1
- cell count [1]: 50 cells
- activation [2]: 76.8% (active)

SMILES: O=C(N/N=C/c1ccc(OC(=O)c2ccccc2Cl)cc1)c1ccc(O)cc1
- cell count [1]: 65 cells
- activation [2]: 40.7% (active)

SMILES: NS(=O)(=O)c1ccc(CCNC(=O)c2ccc([N+](=O)[O-])cc2[N+](=O)[O-])cc1
- cell count [1]: 46 cells
- activation [2]: -0.2% (inactive)

SMILES: COc1ccc(Cc2nnc(N/N=C/c3ccccc3O)[nH]c2=O)cc1OC
- cell count [1]: 65 cells
- activation [2]: 0% (inactive)

SMILES: Cc1cc(C)n(CCNS(=O)(=O)c2ccc(Cl)cc2)n1
- cell count [1]: 44 cells
- activation [2]: 1.1% (inactive)

SMILES: CC(C)(C)C(=O)Nc1ccc(C(=O)N/N=C/c2ccccc2OC(=O)c2ccc(Cl)cc2Cl)cc1
- cell count [1]: 48 cells
- activation [2]: 0.7% (inactive)

SMILES: CCc1ccccc1NC(=O)/C(=C/c1ccccc1)c1ccccc1
- cell count [1]: 63 cells
- activation [2]: 6.1% (inactive)

SMILES: CCOC(=O)c1cccc(NS(=O)(=O)c2c(C(=O)N3CCCCCC3)c(C)n(C)c2C)c1
- cell count [1]: 47 cells
- activation [2]: 1.2% (inactive)

SMILES: CC(=O)N1C(C)c2ccccc2C(C)(C)CC12CCCCC2 (stereo not given)
- cell count [1]: 51 cells
- activation [2]: 0.8% (inactive)

SMILES: CCOC(=O)c1cnc(SCC(=O)Nc2ccccc2C(=O)OC)nc1N
- cell count [1]: 88 cells
- activation [2]: -1.8% (inactive)

SMILES: CN(C)/C=C(/C(=O)c1ccc(F)cc1)S(=O)(=O)c1ccc(F)cc1
- cell count [1]: 51 cells
- activation [2]: -0.1% (inactive)

SMILES: FC(F)(F)c1cccc(-c2nc(COc3ccc(Cl)cc3Cl)no2)c1
- cell count [1]: 40 cells
- activation [2]: -2% (inactive)

SMILES: CSc1ccc(C#N)cc1NC(=O)c1ccc(Cl)cc1
- cell count [1]: 46 cells
- activation [2]: 0.4% (inactive)

SMILES: COc1ccc(CNC(=O)CNC(=O)c2sc3ccccc3c2Cl)cc1OC
- cell count [1]: 47 cells
- activation [2]: 1.7% (inactive)

SMILES: Cc1ccc(-n2c(SCC(=O)NCc3ccc4c(c3)OCO4)nnc2-c2cccnc2)c(C)c1
- cell count [1]: 50 cells
- activation [2]: -0.8% (inactive)

SMILES: CCCCNc1c(-c2cccc(Sc3ccc(OC)cc3)c2)nc2ccccn12
- cell count [1]: 60 cells
- activation [2]: 42.5% (active)

SMILES: CC1=C(C(N)=O)C(c2ccc(Br)cc2)n2ncnc2N1 (stereo not given)
- cell count [1]: 82 cells
- activation [2]: -1.6% (inactive)

SMILES: CCC1(CC)Cc2ccccc2-c2nc(CCl)[nH]c(=O)c21
- cell count [1]: 60 cells
- activation [2]: 61.8% (active)
